According to PubChem BioAssay (NCATS):
“And” between values parts separate entries of the source, which are not always exact repeats. Equal values may be shown once. Records with an inconclusive call do not appear. A call without a number means that no potency is given here. A structure can be active in one record and inactive in another. Unmarked numbers belong to inactive results. The source made the active and inactive calls. Calls follow the shape of the dose curve; as a rule, active = well fitted curve in the direction sought with a large enough effect; inconclusive = small, poorly fitted or top-dose-only effect, or another doubt; inactive = no such curve, though single readings can be large; an effect the other way counts as inactive or inconclusive.

Assays:
[1] = system: CRL-7250; assay: Cytotoxic Profiling of Annotated Libraries Using Quantitative High-Throughput Screening (AID 1296008); conditions: Five cell lines viability, CellTiter-Glo ATP luminescence, 48-72 h; max response: hits give low values; also: nearly all actives have a fitted effect of over 60% in size
How it was run: (§1)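 Cytotoxicity was measured as CellTiter-Glo ATP luminescence, read after 10 min at room temperature. Compound treatment of the cells lasted 48 or 72 hr at 37 degrees Celsius in a qHTS format.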

[2] = system: HEK293; assay: as above; conditions: Five cell lines viability, CellTiter-Glo ATP luminescence, 48-72 h; max response: hits give low values
How it was run: as §1

[3] = system: HaCat; assay: as above; conditions: Five cell lines viability, CellTiter-Glo ATP luminescence, 48-72 h; max response: hits give low values
How it was run: as §1

[4] = system: KB-3-1; assay: as above; conditions: Five cell lines viability, CellTiter-Glo ATP luminescence, 48-72 h; max response: hits give low values
How it was run: as §1

[5] = system: NIH3T3; assay: as above; conditions: Five cell lines viability, CellTiter-Glo ATP luminescence, 48-72 h; max response: hits give low values
How it was run: as §1

[6] = system: HACAT; assay: qHTS assay to identify novel small-molecules to repurpose for Merkel cell carcinoma treatment (AID 1296009); conditions: MCC and control cell lines, CellTiter-Glo viability, 72 h; at 44.8 µM (top of the series) unless noted; also: nearly all actives have a fitted effect of over 60% in size
How it was run: (§2)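 Cell viability, measured as CellTiter-Glo luminescence, was normalized between DMSO and no-cell wells. The cells had been exposed to 8- or 11-point compound dilutions for 72 hr at 37 degree celsius.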

[7] = system: HEK293T; assay: as above; conditions: MCC and control cell lines, CellTiter-Glo viability, 72 h; series mostly up to 44.8 µM
How it was run: as §2

[8] = system: MCC-13; assay: as above; conditions: MCC and control cell lines, CellTiter-Glo viability, 72 h; series mostly up to 46 µM
How it was run: as §2

[9] = system: MCC-26; assay: as above; conditions: MCC and control cell lines, CellTiter-Glo viability, 72 h; series mostly up to 46 µM
How it was run: as §2

[10] = system: MKL-1; assay: as above; conditions: MCC and control cell lines, CellTiter-Glo viability, 72 h; series mostly up to 46 µM
How it was run: as §2

[11] = system: UISO; assay: as above; conditions: MCC and control cell lines, CellTiter-Glo viability, 72 h; series mostly up to 46 µM
How it was run: as §2

[12] = system: WaGa; assay: as above; conditions: MCC and control cell lines, CellTiter-Glo viability, 72 h; series mostly up to 46 µM
How it was run: as §2

[13] = system: MKL-2; assay: as above; conditions: MCC and control cell lines, CellTiter-Glo viability, 72 h; series mostly up to 46 µM
How it was run: as §2

[14] = system: NIH3T3; assay: as above; conditions: MCC and control cell lines, CellTiter-Glo viability, 72 h; at 44.8 µM (top of the series) unless noted
How it was run: as §2

[15] = system: CASKI; assay: Primary qHTS to identify gynecologic anti-cancer compounds using libraries of approved drugs and bioactive compounds (AID 1345084); conditions: Gynecologic cancer cell panel viability, ATPlite luminescence, 48 h; series mostly up to 57.5 µM; also: nearly all actives have a fitted effect of over 55% in size
How it was run: (§3)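 Five-point cytotoxicity, 48 h drug exposure at 37 C, 5% CO2, on cells seeded 16 h beforehand. ATP content read by ATPlite luminescence.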

[16] = system: HeLa; assay: as above; conditions: Gynecologic cancer cell panel viability, ATPlite luminescence, 48 h; series mostly up to 57.5 µM
How it was run: as §3

[17] = system: Hek293T; assay: as above; conditions: Gynecologic cancer cell panel viability, ATPlite luminescence, 48 h, control line for the selectivity index; series mostly up to 57.5 µM
How it was run: as §3

[18] = system: JEG-3; assay: as above; conditions: Gynecologic cancer cell panel viability, ATPlite luminescence, 48 h; series mostly up to 57.5 µM
How it was run: as §3

[19] = system: C33A; assay: as above; conditions: Gynecologic cancer cell panel viability, ATPlite luminescence, 48 h; series mostly up to 57.5 µM
How it was run: as §3

[20] = system: Es-2; assay: as above; conditions: Gynecologic cancer cell panel viability, ATPlite luminescence, 48 h; series mostly up to 57.5 µM
How it was run: as §3
Potency is read from the fitted curve at half-maximal effect.

SMILES: COC(=O)[C@@H]1[C@H]2C[C@@H]3c4[nH]c5ccccc5c4CCN3C[C@@H]2CC[C@@H]1O
- outcome [1]: inactive
- outcome [2]: inactive
- outcome [3]: inactive
- max response [4]: 1.87%
- max response [5]: -9.61%
- outcome [6]: inactive
- Potency [7]: inactive
- Potency [8]: inactive
- Potency [9]: inactive
- Potency [10]: inactive
- Potency [11]: inactive
- Potency [12]: inactive

SMILES: C=C(C)[C@@H]1CC[C@]2(C)CC[C@]3(C)[C@H](CC[C@@H]4[C@@]5(C)CC[C@H](O)C(C)(C)[C@H]5CC[C@]43C)[C@@H]12
- max response [1]: -9.28%
- outcome [2]: inactive
- outcome [3]: inactive
- max response [4]: 8.9%
- outcome [5]: inactive
- outcome [6]: inactive
- Potency [7]: inactive
- Potency [8]: inactive
- Potency [9]: inactive
- Potency [10]: inactive
- Potency [13]: inactive
- outcome [14]: inactive
- Potency [11]: inactive
- Potency [12]: inactive

SMILES: O=C(C[C@@H]1CC=CCCC(=O)O[C@H](c2ccccc2)CNC1=O)NCc1ccc(Cl)cc1
- outcome [1]: inactive
- max response [2]: -3.28%
- outcome [3]: inactive
- outcome [4]: inactive
- max response [5]: -2.63%
- outcome [6]: inactive
- Potency [8]: inactive
- Potency [9]: inactive
- Potency [10]: inactive
- Potency [13]: inactive
- Potency [11]: inactive
- Potency [12]: inactive

SMILES: C[C@]12C=CC(=O)N[C@@H]1CC[C@H]1[C@H]3CC[C@@H](C(=O)Nc4cc(C(F)(F)F)ccc4C(F)(F)F)[C@@]3(C)CC[C@@H]12
- max response [1]: -6.18%
- max response [2]: -11%
- outcome [3]: inactive
- max response [4]: -3.32%
- outcome [5]: inactive
- outcome [6]: inactive
- Potency [8]: inactive
- Potency [9]: inactive
- Potency [10]: inactive
- Potency [13]: inactive
- outcome [14]: inactive
- Potency [11]: inactive
- Potency [12]: inactive

SMILES: Nc1ccc(C(=O)Nc2cccc(-c3nc(N4CCOCC4)c4oc5ncccc5c4n3)c2)cn1
- outcome [1]: inactive
- Potency [2]: 3.26 µM (active)
- max response [3]: -11.9%
- Potency [4]: 20.6 µM (active)
- outcome [4]: inactive
- Potency [5]: 2.31 µM (active)
- Potency [8]: inactive
- Potency [10]: inactive
- Potency [13]: inactive
- Potency [11]: inactive
- Potency [15]: 14.1 µM (active)

SMILES: CC1(C)CC(O)CC(C)(C)N1[O]
- outcome [1]: inactive
- outcome [2]: inactive
- outcome [3]: inactive
- max response [4]: 7.14%
- max response [5]: -4%
- outcome [6]: inactive
- Potency [7]: inactive
- Potency [8]: inactive
- Potency [9]: inactive
- Potency [10]: inactive
- Potency [13]: inactive
- Potency [11]: inactive
- Potency [12]: inactive

SMILES: Nc1ccn(C[C@@H](CO)OCP(=O)(O)O)c(=O)n1
- max response [1]: 3.98%
- max response [2]: -0.164%
- outcome [3]: inactive
- outcome [4]: inactive
- max response [5]: 0.667%
- outcome [6]: inactive [at 17.4 µM]
- Potency [8]: inactive
- Potency [9]: inactive
- Potency [10]: inactive
- Potency [13]: inactive
- Potency [11]: inactive
- Potency [12]: inactive

SMILES: NC[C@H]1O[C@H](O[C@H]2[C@@H](O)[C@@H](O[C@H]3O[C@H](CO)[C@@H](O)[C@H](N)[C@@H]3O)[C@H](N)C[C@@H]2N)[C@H](N)C[C@H]1O
- max response [1]: -1.47%
- max response [2]: 0.89%
- outcome [3]: inactive
- max response [4]: 1.19%
- max response [5]: -1.89%
- outcome [6]: inactive
- Potency [8]: inactive
- Potency [9]: inactive
- Potency [10]: inactive
- Potency [13]: inactive
- Potency [11]: inactive
- Potency [12]: inactive

SMILES: CN(N=O)C(=O)N[C@H]1C(O)OC(CO)[C@@H](O)[C@H]1O (stereo not given in full)
- max response [1]: -3.47%
- max response [2]: -7.38%
- outcome [3]: inactive
- max response [4]: 2.81%
- max response [5]: -17.4%
- outcome [6]: inactive
- Potency [8]: inactive
- Potency [9]: inactive
- Potency [10]: inactive
- Potency [13]: inactive
- Potency [11]: inactive
- Potency [12]: inactive

SMILES: COc1cc(CCc2cc(NC(=O)c3ccc(N4C[C@@H](C)N[C@@H](C)C4)cc3)n[nH]2)cc(OC)c1
- Potency [1]: 4.69 µM (active) and 8.2 µM (active)
- Potency [2]: 2.96 µM (active)
- outcome [3]: inactive
- Potency [4]: 9.35 µM (active)
- Potency [5]: 10.5 µM (active)
- outcome [6]: inactive
- Potency [7]: 14.6 µM (active)
- Potency [8]: inactive
- Potency [13]: inactive
- Potency [11]: 23.5 µM (active)
- Potency [12]: inactive
- Potency [16]: 25.1 µM (active)
- Potency [17]: inactive
- Potency [18]: inactive

SMILES: Cn1cc(C=CC(=O)c2cccc(F)c2)cc1C=CC(=O)NO
- max response [1]: -7.49%
- outcome [2]: inactive
- outcome [3]: inactive
- outcome [4]: inactive
- outcome [5]: inactive
- outcome [6]: inactive
- Potency [7]: inactive
- Potency [8]: inactive
- Potency [9]: inactive
- Potency [10]: inactive
- outcome [14]: inactive
- Potency [11]: inactive

SMILES: O=C(O)c1ccc(Nc2ncc3c(n2)-c2ccc(Cl)cc2C(c2c(F)cccc2F)=NC3)cc1
- max response [1]: 0.615%
- outcome [1]: inactive
- Potency [3]: 9.2 µM (active)
- Potency [4]: 18.7 µM (active) and 5.8 µM (active)
- Potency [9]: inactive
- Potency [13]: inactive
- Potency [11]: inactive
- Potency [19]: inactive
- Potency [20]: inactive
- Potency [17]: inactive
- Potency [18]: inactive

SMILES: COc1ccc(S(=O)(=O)Nc2cccnc2Nc2ccc(O)cc2)cc1
- Potency [1]: 3.66 µM (active)
- Potency [2]: 0.935 µM (active)
- Potency [3]: 20.9 µM (active)
- max response [3]: -5.46%
- Potency [4]: 332 nM (active) and 820 nM (active)
- Potency [8]: 3.72 µM (active)
- Potency [19]: 8.91 µM (active)
- Potency [20]: 2.24 µM (active)
- Potency [16]: 1.78 µM (active)
- Potency [18]: 2 µM (active)

SMILES: Nc1cccc2c1C(=O)N(C1CCC(=O)NC1=O)C2=O (stereo not given)
- max response [1]: 1.13%
- max response [2]: -10.8%
- outcome [3]: inactive
- max response [4]: -7.31%
- max response [5]: -1.24%
- outcome [6]: inactive
- Potency [8]: inactive
- Potency [9]: inactive
- Potency [10]: inactive
- Potency [13]: inactive
- Potency [11]: inactive
- Potency [12]: inactive
